{"source": "PubChem BioAssay (NCATS)", "note": "Records with an inconclusive call do not appear. A call without a number means that no potency is given here. Active and inactive are the calls of the source. Calls follow the shape of the dose curve; as a rule, active = well fitted curve in the direction sought with a large enough effect; inconclusive = small, poorly fitted or top-dose-only effect, or another doubt; inactive = no such curve, though single readings can be large; an effect the other way counts as inactive or inconclusive.", "data": [{"assay": "S16 Schwann cell viability assay (CellTiter-Glo assay) (AID 624031);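 also: cellular ATP luminescence as a viability measure; nearly all actives have a fitted effect of over 70% in size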", "conditions": "S16 rat Schwann cells viability, 24 h; series mostly up to 57.5 µM", "method_in_brief": "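CellTiter-Glo ATP luminescence counter-screen in untransfected S16 rat Schwann cells, 24h compound exposure at 37 degree Celsius after overnight seeding (500-750 cells/well); response scaled between cell-free wells and DMSO (0% activity), curves classed by r2 and magnitude.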", "values": [{"smiles": "Nc1nc2c(c(=O)[nH]1)N(C=O)[C@H](CNc1ccc(C(=O)N[C@@H](CCC(=O)O)C(=O)O)cc1)CN2", "outcome": "inactive"}, {"smiles": "OCC(O)C(O)C(O)CO", "note": "(stereo not given)", "outcome": "inactive"}, {"smiles": "COc1ccc2c(c1OC)C(=O)OC2[C@H]1c2c(cc3c(c2OC)OCO3)CCN1C", "note": "(stereo not given in full)", "outcome": "inactive"}, {"smiles": "COc1cccc2c1C(=O)c1c(O)c3c(c(O)c1C2=O)C[C@@](O)(C(=O)CO)C[C@@H]3O[C@H]1C[C@H](N)[C@H](OC2CCCCO2)[C@H](C)O1", "note": "(stereo not given in full)", "outcome": "inactive"}, {"smiles": "COc1ccc([C@@H]2CNC(=O)C2)cc1OC1CCCC1", "outcome": "inactive"}]}, {"assay": "S16 Schwann cell PMP22 intronic element firefly luciferase assay (AID 624032); also: nearly all actives have a fitted effect of over 30% in size; also: potency is read from the fitted curve at half-maximal effect", "conditions": "S16 rat Schwann cells, PMP22 element FLuc, 24 h; series mostly up to 57.5 µM", "method_in_brief": "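Rat S16 Schwann cells stably carrying a PMP22 intronic element-driven Fluc reporter were seeded overnight, then exposed to compounds for 24 h at 37 °C. Luminescence was normalized to PTC124 (positive control) and DMSO (0% activity).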", "values": [{"smiles": "Nc1nc2c(c(=O)[nH]1)N(C=O)[C@H](CNc1ccc(C(=O)N[C@@H](CCC(=O)O)C(=O)O)cc1)CN2", "Potency": "inactive"}, {"smiles": "CCCCCCCCCCCC(CC1OC(=O)C1CCCCCC)OC(=O)C(CC(C)C)NC=O", "note": "(stereo not given)", "Potency": "7.21 µM (active)"}, {"smiles": "OCC(O)C(O)C(O)CO", "note": "(stereo not given)", "Potency": "inactive"}, {"smiles": "COc1ccc2c(c1OC)C(=O)OC2[C@H]1c2c(cc3c(c2OC)OCO3)CCN1C", "note": "(stereo not given in full)", "Potency": "inactive"}, {"smiles": "COc1cccc2c1C(=O)c1c(O)c3c(c(O)c1C2=O)C[C@@](O)(C(=O)CO)C[C@@H]3O[C@H]1C[C@H](N)[C@H](OC2CCCCO2)[C@H](C)O1", "note": "(stereo not given in full)", "Potency": "inactive"}]}]}
